From PubChem
Rows were chosen to be rich in hits. Some 2.8% of all compounds tested hit in one or more screens of this group.
RGS4 inhibitor = Inhibitors of Regulator of G Protein Signaling (RGS) 4: qHTS. Transcreener GDP fluorescence polarization, RGS4-accelerated GTP hydrolysis. Potency, µM (series often up to 114 µM), usual class: inhibitors. 390,000 tested, 0.039% active. AID 504845, 2011; active = well fitted inhibition curve with a large enough effect; inconclusive = small, poorly fitted or top-dose-only effect; inactive = no such curve, though single readings can be large or run the other way; also: nearly all actives have a fitted effect of over 75% in size
Target sequence (P49798 whole entry, looked up): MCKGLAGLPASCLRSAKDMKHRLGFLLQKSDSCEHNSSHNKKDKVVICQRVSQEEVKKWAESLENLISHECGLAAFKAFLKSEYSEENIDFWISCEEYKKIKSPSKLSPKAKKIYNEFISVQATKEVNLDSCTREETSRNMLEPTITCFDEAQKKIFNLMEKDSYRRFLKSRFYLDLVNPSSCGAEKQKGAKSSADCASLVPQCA
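MLSMR compounds (23 nl, pin-transferred) preincubated 10 min at room temperature with a 500nM (2x) first reagent, then RGS4 at 900nM (2x) plus Transcreener GDP mix added; fluorescence polarization (620/688 nm) read before and after 90 min at 30 °C.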
LDHA block = qHTS assay for inhibitors of human lactate dehydrogenase. L-lactate dehydrogenase A chain (Homo sapiens), P00338. purified LDHA, NADH/diaphorase-resazurin fluorescence; stronger effect = lower value. activity change, % (values are at about 110 or 230 µM). 480,000 tested, 0.15% active; in the data active = activity change below about -30%; inconclusive = mostly about -25% to -30%
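Remaining NADH was detected by diaphorase (0.133 mg/mL) converting 37 µM resazurin to fluorescent resorufin, read at 0 and 20 minutes. The preceding 5-minute room-temperature reaction used 2 nM LDHA, 0.2 mM sodium pyruvate and 0.06 mM NADH at pH 7.4.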
PI4K2A block = qHTS for small molecular inhibitors of PI4K2A; activity change, negative = inhibition, % at 76.9 µM; 420,000 tested, 0.13% active; AID 1346378, 2018; purified PI4K2A, ADP-Glo luminescence, 1 h; stronger effect = lower value; Phosphatidylinositol 4-kinase type 2-alpha (Homo sapiens), Q9BTU6; in the data active = activity change below about -50%; inconclusive = mostly about -30% to -49%
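ADP-Glo luminescence measured ADP generated by PI4K2A enzyme (4 ug/mL before mixing) with 1.2 mM PI substrate (pre-mix) and 300 microM ATP (pre-mix). Tris pH7.5 buffer with MgCl2, Triton X-100; 1 h reaction at ambient temperature.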
pAkt inh = HTS Assay for Inhibitors of Akt Phophorylation: Primary Screen. 360,000 tested, 0.32% active. Neuro2A IGF-stimulated pAkt S473 HTRF, 20 min; stronger effect = lower value. activity change, % for hits at 50 µM. AID 651550, 2012; in the data active = activity change below about -80%; inconclusive = mostly about -51% to -80%
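Neuro2A cells in DMEM with 0.5% FBS, overnight at 37 deg C, given compound at single 50 µM final, then IGF (6 nM final) for 20 min at 37 deg C. Lysed; phospho-Akt Ser473 by HTRF after 24 h, 665/615 ratio.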
DRD3 antagonist = qHTS of D3 Dopamine Receptor Antagonist: qHTS; max response, negative = inhibition, %; D3R cells, DiscoveRx beta-arrestin luminescence, antagonist mode; stronger effect = lower value; 360,000 tested, 2.5% active; D(3) dopamine receptor (Homo sapiens), P35462; in the data active = max response below about -50%; inconclusive = no clear call, values can overlap the other calls
Target sequence (P35462 whole entry, looked up): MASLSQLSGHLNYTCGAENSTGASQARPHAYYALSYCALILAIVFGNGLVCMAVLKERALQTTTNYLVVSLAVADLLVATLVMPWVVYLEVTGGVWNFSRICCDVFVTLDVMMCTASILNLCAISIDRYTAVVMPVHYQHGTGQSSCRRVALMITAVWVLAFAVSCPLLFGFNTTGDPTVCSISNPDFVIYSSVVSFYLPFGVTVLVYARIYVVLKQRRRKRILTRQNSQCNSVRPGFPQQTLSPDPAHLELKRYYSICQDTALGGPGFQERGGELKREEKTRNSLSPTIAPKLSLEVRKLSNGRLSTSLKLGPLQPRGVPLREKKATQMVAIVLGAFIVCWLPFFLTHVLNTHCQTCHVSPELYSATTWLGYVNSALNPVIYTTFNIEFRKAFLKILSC
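Cells plated overnight at 1500 cells/well, then exposed to library compounds with dopamine controls for 90 minutes at 37 degrees C. DiscoveRx reagent added for 30–60 minutes at room temperature; luminescence read, quantitative HTS format.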
D3 ag = qHTS of D3 Dopamine Receptor Agonist: qHTS; 410,000 tested, 0.58% active; max activation, %; D3R DiscoveRx beta-arrestin cells, luminescence, 90 min; D(3) dopamine receptor (Homo sapiens), P35462; in the data active = max activation above about 30%
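Agonist mode: compounds and dopamine controls were applied to plated cells for 90 min at 37 degrees C after an overnight attachment at 1500 cells/well. Luminescent read-out followed 30 - 60 minutes at room temperature with DiscoveRx detection reagent.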
Large screens that a line does not name were inactive.

COc1ccc(NC(=O)CSc2nc3c(cc2C#N)CN(C)CC3)cc1	none
Cc1cccc(-c2nc(C#N)c(NCCc3ccccc3)o2)c1	none (no result: RGS4 inhibitor, PI4K2A block, pAkt inh, DRD3 antagonist, D3 ag)
COCCNC(=S)N(C)[C@H]1C[C@H]2c3cc(-c4ccccc4)ccc3CCN2C(=O)[C@H]1[C@H](C)O	LDHA block -32.1 (no result: RGS4 inhibitor)
Cc1ccc(NC(C)C(=O)Nc2sccc2C#N)c(C)c1 (centres undefined)	none (no result: RGS4 inhibitor, PI4K2A block, pAkt inh, DRD3 antagonist, D3 ag)
NC(=O)c1ccc(Oc2ccc3ccc(=O)oc3c2)c([N+](=O)[O-])c1	none
CCCCCc1ccc(-c2ccc(CCC)cc2)nc1	none (no result: RGS4 inhibitor, PI4K2A block, pAkt inh, DRD3 antagonist, D3 ag)
CN(Cc1ccccc1)S(=O)(=O)c1ccc(C(=O)Nc2nnc(C3CC3)o2)cc1	RGS4 inhibitor inconclusive, DRD3 antagonist -63
CC1=Nc2ccccc2/C1=C/c1nc(-c2ccc(C)s2)oc1O	none
CO/S(=N\S(=O)(=O)c1ccc(Cl)cc1)c1ccc([N+](=O)[O-])cc1 (centres undefined)	RGS4 inhibitor 12µM (no result: LDHA block, pAkt inh, DRD3 antagonist, D3 ag)
Cc1noc(C)c1CSc1nnc(-c2c[nH]c3ccccc23)n1-c1ccc(Cl)cc1	pAkt inh -115%
CCn1c(SCC(=O)Nc2sc3c(c2C#N)CCCC3)nnc1-c1ccco1	DRD3 antagonist -72.0
Cc1ccc(Oc2ccc(S(=O)(=O)N3CCCC3)cn2)c(Br)c1	none (no result: RGS4 inhibitor, PI4K2A block, pAkt inh, DRD3 antagonist, D3 ag)
CC(C)NC(=O)COc1coc(CN2CCN(c3ccccc3)CC2)cc1=O	DRD3 antagonist -61.7 (no result: pAkt inh)
C(=N\N1CCN(Cc2ccccc2)CC1)/c1cccs1	DRD3 antagonist -72.9
Cc1ccc2c(c1)N(C(=O)NC1CCCCC1)C(C)(C)CC2C (centres undefined)	none
COC(=O)c1c(NC(=O)c2cc3ccccc3o2)sc(C)c1C	none (no result: RGS4 inhibitor, PI4K2A block, pAkt inh, DRD3 antagonist, D3 ag)
CCN1CCN(C(=O)c2ccc3c(c2)N(Cc2ccccc2)C(=O)c2ccccc2S3(=O)=O)CC1	DRD3 antagonist -72
CN1CCN(CC(=O)N2c3ccccc3C(C)(c3ccccc3)CC2(C)C)CC1 (centres undefined)	none
O=C(CN1CCCCC1)c1c[nH]c2ccccc12	none
COc1ccccc1-c1nc(SCc2cc(=O)n3c4c(sc3n2)CCCC4)n[nH]1	LDHA block -32.8 (no result: RGS4 inhibitor, PI4K2A block, pAkt inh, DRD3 antagonist, D3 ag)
CS(=O)(=O)c1ccc(C(=O)Nc2ccc(N3CCOCC3)cc2)c(Cl)c1	none
O=C(NC1CC1)c1cc(-c2ccccc2Cl)nc2ccccc12	none (no result: RGS4 inhibitor, PI4K2A block, pAkt inh, DRD3 antagonist, D3 ag)
O=C1NC[C@H](Cc2ccc(O)cc2)N(C[C@H]2CCCN2C[C@H](Cc2ccc(O)cc2)N2C[C@H](Cc3ccc(O)cc3)N(CCc3ccccc3)C(=O)C2=O)C1=O	DRD3 antagonist -70 (no result: RGS4 inhibitor)
CC1(C)Cc2c(sc(NC(=S)NC(=O)c3ccccc3)c2C(=O)O)CO1	none
CC1(C(=O)NS(=O)(=O)c2ccccc2OC(F)(F)F)CCN1C(=O)c1ccco1 (centres undefined)	DRD3 antagonist -59.7 (no result: RGS4 inhibitor)
CC(C)(C)c1cc(N)n[nH]1	none (no result: RGS4 inhibitor, PI4K2A block, pAkt inh, DRD3 antagonist, D3 ag)
CCN(CC)CCN(C(=O)c1ccc2c(c1)CCCC2)c1nc2ccc(F)cc2s1	none
CCSc1nc2c(c(=O)[nH]1)C(C(=O)Nc1cccc(Cl)c1)CC(=O)N2 (centres undefined)	none (no result: RGS4 inhibitor, PI4K2A block, pAkt inh, DRD3 antagonist, D3 ag)
O=C1CCN(CCc2ccccc2)CCN1[C@H](COc1ccccc1)c1ccccc1	none
COc1ccc(-c2[nH]ncc2/C=N/NC(=O)c2ccc(Br)cc2)c(OC)c1	DRD3 antagonist -66
Cc1occc1-c1nnc(SCC(=O)Nc2nc3ccccc3s2)o1	DRD3 antagonist -103.4
CC(=O)Oc1ccc(C(=O)Nc2cccc(NC(=O)c3ccco3)c2)cc1	DRD3 antagonist -76.1
COc1cc2cc3c(N)c(C(=O)Nc4sc(C)c(C)c4C#N)sc3nc2cc1OC	PI4K2A block -50, DRD3 antagonist inconclusive
